Source: the supplement of paper PMC10849652
Of roughly 7,900 targets only a part is listed; those with a hit were picked by preference. About 0.6% of all pairs of compound and target were hits.

These targets were tested with NC(=O)c1cnc(N[C@@H]2CCCC[C@@H]2N)nc1Nc1cccc(-n2nccn2)c1 (assay: log2 fold change, soluble protein after heating vs DMSO (PISA); higher = thermal stabilisation; K562 cells, 10 uM, 30 min; active = over 0.2 and 3.5 SD of the protein, either way, in both replicates (recomputed)).
In short: (§1)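 Soluble protein was quantified by TMTpro 16plex LC-MS/MS after channel sums were equalised. It was obtained as the supernatant after 21,000xg for 90 min from pooled aliquots of K562 cells (2×10^6 cells/mL, 10 μM compound, 30 min) heated for 3 min across 48°C-58°C and extracted in PBS with 0.5% NP-40 at 4°C. Thermal stability values are relative to control samples and come from duplicates. They are given as log2 fold changes.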

Sequence of UniProt Q8IWA5 (Q8IWA5 whole entry, looked up): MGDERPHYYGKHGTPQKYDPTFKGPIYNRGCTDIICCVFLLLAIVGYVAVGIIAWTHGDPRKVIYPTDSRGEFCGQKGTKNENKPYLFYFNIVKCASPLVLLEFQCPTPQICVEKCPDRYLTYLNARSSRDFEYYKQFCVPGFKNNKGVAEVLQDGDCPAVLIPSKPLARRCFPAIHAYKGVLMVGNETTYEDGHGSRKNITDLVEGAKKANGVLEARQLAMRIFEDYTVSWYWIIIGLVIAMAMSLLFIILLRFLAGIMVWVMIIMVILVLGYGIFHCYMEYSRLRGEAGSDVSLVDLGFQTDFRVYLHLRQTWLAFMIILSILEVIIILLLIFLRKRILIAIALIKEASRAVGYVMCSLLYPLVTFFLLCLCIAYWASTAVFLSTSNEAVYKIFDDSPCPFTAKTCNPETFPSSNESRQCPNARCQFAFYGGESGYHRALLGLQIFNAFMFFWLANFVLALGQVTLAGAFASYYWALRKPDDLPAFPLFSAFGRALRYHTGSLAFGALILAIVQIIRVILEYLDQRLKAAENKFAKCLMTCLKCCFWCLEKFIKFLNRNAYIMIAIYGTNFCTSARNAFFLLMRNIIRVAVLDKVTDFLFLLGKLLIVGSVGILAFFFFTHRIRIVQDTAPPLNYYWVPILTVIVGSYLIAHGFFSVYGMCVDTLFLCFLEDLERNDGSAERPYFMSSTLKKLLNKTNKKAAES
Sequence of UniProt Q01085 (Q01085 whole entry, looked up): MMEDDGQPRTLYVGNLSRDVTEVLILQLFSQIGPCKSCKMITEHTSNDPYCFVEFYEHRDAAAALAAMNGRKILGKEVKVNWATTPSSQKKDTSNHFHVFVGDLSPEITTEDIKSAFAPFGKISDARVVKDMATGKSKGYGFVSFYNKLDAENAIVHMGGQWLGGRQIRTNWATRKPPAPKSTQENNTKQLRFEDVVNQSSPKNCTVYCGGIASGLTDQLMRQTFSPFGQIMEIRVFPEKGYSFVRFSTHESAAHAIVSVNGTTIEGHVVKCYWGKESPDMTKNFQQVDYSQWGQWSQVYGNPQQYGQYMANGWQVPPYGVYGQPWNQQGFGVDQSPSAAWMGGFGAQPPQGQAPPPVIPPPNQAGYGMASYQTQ
Sequence of UniProt Q96Q15 (Q96Q15 whole entry, looked up): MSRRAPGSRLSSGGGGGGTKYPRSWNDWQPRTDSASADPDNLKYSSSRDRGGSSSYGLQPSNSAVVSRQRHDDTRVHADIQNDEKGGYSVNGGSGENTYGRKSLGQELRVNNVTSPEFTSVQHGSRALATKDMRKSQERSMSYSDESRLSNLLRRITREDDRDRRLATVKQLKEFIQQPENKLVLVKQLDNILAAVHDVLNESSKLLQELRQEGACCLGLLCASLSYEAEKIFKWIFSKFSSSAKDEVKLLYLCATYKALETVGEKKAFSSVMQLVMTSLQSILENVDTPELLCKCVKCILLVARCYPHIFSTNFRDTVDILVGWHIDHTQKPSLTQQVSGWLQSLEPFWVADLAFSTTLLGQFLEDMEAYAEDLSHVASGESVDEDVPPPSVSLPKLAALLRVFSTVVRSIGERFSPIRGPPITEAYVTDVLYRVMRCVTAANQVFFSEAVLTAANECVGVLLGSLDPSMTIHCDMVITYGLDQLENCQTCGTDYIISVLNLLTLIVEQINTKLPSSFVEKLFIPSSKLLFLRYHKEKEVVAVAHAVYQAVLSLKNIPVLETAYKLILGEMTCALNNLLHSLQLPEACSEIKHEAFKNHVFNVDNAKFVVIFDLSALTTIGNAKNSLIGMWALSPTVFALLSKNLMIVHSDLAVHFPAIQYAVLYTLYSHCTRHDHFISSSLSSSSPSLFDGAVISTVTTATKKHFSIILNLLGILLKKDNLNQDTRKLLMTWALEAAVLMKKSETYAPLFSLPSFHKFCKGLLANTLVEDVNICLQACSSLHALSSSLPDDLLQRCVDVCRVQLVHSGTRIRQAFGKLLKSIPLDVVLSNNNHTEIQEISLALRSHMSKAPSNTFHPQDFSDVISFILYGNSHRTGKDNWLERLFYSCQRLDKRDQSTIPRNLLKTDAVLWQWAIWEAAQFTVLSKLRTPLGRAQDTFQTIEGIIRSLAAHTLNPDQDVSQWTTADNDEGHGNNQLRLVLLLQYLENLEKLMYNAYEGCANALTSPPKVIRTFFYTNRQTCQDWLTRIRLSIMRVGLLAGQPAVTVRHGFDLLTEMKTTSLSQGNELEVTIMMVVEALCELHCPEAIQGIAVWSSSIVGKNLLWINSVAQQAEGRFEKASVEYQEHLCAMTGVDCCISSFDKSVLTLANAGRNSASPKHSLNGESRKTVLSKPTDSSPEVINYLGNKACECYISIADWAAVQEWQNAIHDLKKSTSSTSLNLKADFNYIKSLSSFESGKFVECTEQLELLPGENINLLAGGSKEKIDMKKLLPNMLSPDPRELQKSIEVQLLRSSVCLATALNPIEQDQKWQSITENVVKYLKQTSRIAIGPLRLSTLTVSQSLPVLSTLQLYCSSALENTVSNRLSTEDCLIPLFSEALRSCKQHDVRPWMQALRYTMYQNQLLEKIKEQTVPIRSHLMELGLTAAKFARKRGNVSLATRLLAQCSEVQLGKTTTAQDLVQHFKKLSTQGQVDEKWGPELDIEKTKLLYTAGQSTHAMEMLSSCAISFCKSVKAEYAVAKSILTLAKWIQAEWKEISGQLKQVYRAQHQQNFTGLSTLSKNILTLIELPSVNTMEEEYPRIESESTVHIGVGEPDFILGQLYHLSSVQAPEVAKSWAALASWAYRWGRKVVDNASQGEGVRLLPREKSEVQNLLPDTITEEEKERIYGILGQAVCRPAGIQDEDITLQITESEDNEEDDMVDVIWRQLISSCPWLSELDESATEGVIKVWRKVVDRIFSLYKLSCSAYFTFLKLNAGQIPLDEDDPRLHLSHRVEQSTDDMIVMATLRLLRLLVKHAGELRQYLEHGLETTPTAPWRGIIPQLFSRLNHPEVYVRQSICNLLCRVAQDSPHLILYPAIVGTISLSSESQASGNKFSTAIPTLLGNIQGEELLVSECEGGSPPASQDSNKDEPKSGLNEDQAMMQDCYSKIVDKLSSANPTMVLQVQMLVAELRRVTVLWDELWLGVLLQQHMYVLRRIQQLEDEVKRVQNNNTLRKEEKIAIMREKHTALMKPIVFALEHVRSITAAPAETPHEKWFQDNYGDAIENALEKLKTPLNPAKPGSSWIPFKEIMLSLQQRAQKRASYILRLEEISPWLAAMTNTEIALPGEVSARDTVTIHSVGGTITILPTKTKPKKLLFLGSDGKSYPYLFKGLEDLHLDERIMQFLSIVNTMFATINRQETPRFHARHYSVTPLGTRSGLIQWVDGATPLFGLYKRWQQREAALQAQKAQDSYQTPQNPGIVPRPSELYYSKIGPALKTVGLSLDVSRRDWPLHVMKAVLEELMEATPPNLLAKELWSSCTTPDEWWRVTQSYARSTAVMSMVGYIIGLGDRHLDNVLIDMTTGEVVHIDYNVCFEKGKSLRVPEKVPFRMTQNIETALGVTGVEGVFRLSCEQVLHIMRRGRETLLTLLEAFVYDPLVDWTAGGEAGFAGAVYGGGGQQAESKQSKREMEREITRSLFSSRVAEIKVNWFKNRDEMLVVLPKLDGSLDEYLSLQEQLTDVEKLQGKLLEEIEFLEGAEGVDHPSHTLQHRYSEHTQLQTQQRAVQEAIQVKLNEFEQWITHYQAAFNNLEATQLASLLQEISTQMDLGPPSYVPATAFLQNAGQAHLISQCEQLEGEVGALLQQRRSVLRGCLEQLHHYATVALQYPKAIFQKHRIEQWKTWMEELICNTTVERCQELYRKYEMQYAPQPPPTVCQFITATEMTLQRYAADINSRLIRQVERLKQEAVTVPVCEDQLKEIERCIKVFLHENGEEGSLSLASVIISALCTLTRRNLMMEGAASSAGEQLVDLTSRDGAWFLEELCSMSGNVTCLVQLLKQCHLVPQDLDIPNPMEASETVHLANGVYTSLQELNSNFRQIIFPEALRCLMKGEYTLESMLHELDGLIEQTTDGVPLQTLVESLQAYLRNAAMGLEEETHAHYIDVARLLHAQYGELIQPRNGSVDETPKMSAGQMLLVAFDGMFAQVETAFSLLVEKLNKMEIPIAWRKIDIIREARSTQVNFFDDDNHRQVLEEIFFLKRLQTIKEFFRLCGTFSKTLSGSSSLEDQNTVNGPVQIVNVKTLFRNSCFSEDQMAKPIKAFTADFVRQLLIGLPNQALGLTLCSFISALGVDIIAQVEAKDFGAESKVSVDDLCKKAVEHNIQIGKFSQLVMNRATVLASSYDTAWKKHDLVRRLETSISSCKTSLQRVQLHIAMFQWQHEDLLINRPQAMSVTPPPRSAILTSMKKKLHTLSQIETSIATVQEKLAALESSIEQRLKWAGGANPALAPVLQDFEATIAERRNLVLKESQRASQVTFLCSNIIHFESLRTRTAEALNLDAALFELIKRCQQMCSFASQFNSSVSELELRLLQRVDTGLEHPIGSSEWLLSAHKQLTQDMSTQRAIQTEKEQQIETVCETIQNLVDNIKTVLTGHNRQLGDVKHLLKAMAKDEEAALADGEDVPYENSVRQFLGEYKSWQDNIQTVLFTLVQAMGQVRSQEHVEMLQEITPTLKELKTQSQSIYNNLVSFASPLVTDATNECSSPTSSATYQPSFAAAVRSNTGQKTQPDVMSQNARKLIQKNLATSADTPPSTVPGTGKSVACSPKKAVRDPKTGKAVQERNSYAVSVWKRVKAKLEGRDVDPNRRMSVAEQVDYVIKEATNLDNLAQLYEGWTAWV
Sequence of UniProt Q13247 (Q13247 whole entry, looked up): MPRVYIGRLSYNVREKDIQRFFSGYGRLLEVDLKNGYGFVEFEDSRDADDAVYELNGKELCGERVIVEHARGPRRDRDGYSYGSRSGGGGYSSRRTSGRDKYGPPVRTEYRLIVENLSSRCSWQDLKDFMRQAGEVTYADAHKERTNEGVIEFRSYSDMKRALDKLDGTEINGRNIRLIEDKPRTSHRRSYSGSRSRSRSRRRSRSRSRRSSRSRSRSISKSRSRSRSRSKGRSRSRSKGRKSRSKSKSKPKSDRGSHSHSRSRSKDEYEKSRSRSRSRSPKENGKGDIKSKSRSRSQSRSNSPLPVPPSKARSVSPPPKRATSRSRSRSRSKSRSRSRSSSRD

log2 fold change, inactive:
SMAP (UniProt O00193) -0.021
TGFBR1 isoform 2 (UniProt P36897) 0.072
SLC7A6OS (UniProt Q96CW6) -0.085
TK1 (UniProt P04183) 0.018
TACC2 (UniProt O95359) -0.027
TEX30 (UniProt Q5JUR7) -0.101
TATDN2 (UniProt Q93075) 0.003
STK11IP (UniProt Q8N1F8) -0.412
SRXN1 (UniProt Q9BYN0) -0.364
SSRP1 (UniProt Q08945) -0.012
STK38L (UniProt Q9Y2H1) -0.015
TAF9 (UniProt Q16594) -0.026
SP1 (UniProt P08047) 0.011
SRPRB (UniProt Q9Y5M8) 0.028
SLC38A7 (UniProt Q9NVC3) 0.002
SP100 isoform 4 (UniProt P23497) -0.007
TK1 (UniProt K7ERV3) -0.054
SMARCA4 (UniProt P51532) -0.056
SLC44A2 isoform 2 (UniProt Q8IWA5) 0.168
TBC1D20 isoform 3 (UniProt Q96BZ9) 0.052
SRSF6 (UniProt Q13247) 0.038
SPIRE1 (UniProt Q08AE8) -0.025
SRC isoform 2 (UniProt P12931) 0.006
SMG1 (UniProt Q96Q15) -0.111
SNRPB2 (UniProt P08579) -0.012
STARD3 (UniProt Q14849) 0.079
SNX15 (UniProt Q9NRS6) -0.135
TIAL1 isoform 2 (UniProt Q01085) -0.026
SLC39A11 (UniProt Q8N1S5) -0.027
TFB2M (UniProt Q9H5Q4) -0.066
SSBP4 (UniProt Q9BWG4) 0.041
SYNE1 (UniProt Q8NF91) -0.031
SRFBP1 (UniProt Q8NEF9) 0.198
STRN (UniProt O43815) 0.019
SYNE2 isoform 2 (UniProt Q8WXH0) -0.172

log2 fold change, active:
SNX12 isoform 1 (UniProt Q9UMY4) -0.225

Each target was assayed with NC1(c2ccc(-c3nc4ccn5c(=O)[nH]nc5c4cc3-c3ccccc3)cc2)CCC1 in the same assay as above.
In short: as §1

log2 fold change, inactive:
SMAP (UniProt O00193) 0.12
TGFBR1 isoform 2 (UniProt P36897) -0.041
SLC7A6OS (UniProt Q96CW6) -0.079
TK1 (UniProt P04183) 0.02
TACC2 (UniProt O95359) -0.052
TEX30 (UniProt Q5JUR7) -0.097
STK11IP (UniProt Q8N1F8) -0.285
SRXN1 (UniProt Q9BYN0) -0.024
SSRP1 (UniProt Q08945) -0.078
STK38L (UniProt Q9Y2H1) -0.117
TAF9 (UniProt Q16594) 0.037
SP1 (UniProt P08047) 0.1
SRPRB (UniProt Q9Y5M8) -0.056
SLC38A7 (UniProt Q9NVC3) -0.299
SP100 isoform 4 (UniProt P23497) -0.025
TK1 (UniProt K7ERV3) -0.005
SMARCA4 (UniProt P51532) 0.048
SLC44A2 isoform 2 (UniProt Q8IWA5) 0.128
TBC1D20 isoform 3 (UniProt Q96BZ9) 0.027
SRSF6 (UniProt Q13247) 0.191
SPIRE1 (UniProt Q08AE8) 0.063
SRC isoform 2 (UniProt P12931) 0.049
SMG1 (UniProt Q96Q15) -0.101
SRCAP (UniProt Q6ZRS2) 0.001
SNRPB2 (UniProt P08579) 0.03
STARD3 (UniProt Q14849) -0.236
SNX15 (UniProt Q9NRS6) -0.048
TIAL1 isoform 2 (UniProt Q01085) -0.05
TENT5C (UniProt Q5VWP2) 0.006
SLC39A11 (UniProt Q8N1S5) -0.085
TFB2M (UniProt Q9H5Q4) -0.187
SSBP4 (UniProt Q9BWG4) -0.024
SYNE1 (UniProt Q8NF91) -0.008
SRFBP1 (UniProt Q8NEF9) 0.211
STRN (UniProt O43815) -0.037
SYNE2 isoform 2 (UniProt Q8WXH0) 0.087

log2 fold change, active:
SNX12 isoform 1 (UniProt Q9UMY4) -0.22
